KCNH2 3.1 block = KCNH2 3.1 (human) potassium channel inhibition; U2OS KCNH2 3.1, thallium flux FluxOr; hits give low values; activity change, % (tested at about 1.8 µM); 340,000 tested, 0.95% active;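 active = maximum activity change below -70%; inconclusive = maximum activity change from -70% to -50%; inactive = maximum activity change above -50%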;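 note: thallium influx rate constant from kinetic fluorescence after stimulation buffer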
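U2OS cells transduced with KCNH2 3.1 mutant virus (1.77 x 10^8 /mL, 4 h), plated overnight at 37 C, loaded 45 min with FluxOr dye plus Red40 quencher. Thallium flux rate constant from kinetic reads after stimulation buffer, normalised to controls.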
MBNL1-CUG inh = blocks human MBNL1 binding to CUG repeat RNA; AID 2675; 280,000 tested, 0.036% active; TR-FRET MBNL1-His/biotin-(CUG)12 binding, 665/545 ratio; Potency, µM (top dose mostly 57.5 µM), most hits filed as inhibitors; Q9NR56; active = well fitted inhibition curve with a large enough effect in the signal ratio, with a control signal flat, not every such curve was filed as active; inconclusive = small, poorly fitted or top-dose-only effect, or effect the other way, or a change in a side signal; inactive = no such curve, though single readings can be large or run the other way; the % refers to the signal ratio
Target sequence (Q9NR56 whole entry, looked up): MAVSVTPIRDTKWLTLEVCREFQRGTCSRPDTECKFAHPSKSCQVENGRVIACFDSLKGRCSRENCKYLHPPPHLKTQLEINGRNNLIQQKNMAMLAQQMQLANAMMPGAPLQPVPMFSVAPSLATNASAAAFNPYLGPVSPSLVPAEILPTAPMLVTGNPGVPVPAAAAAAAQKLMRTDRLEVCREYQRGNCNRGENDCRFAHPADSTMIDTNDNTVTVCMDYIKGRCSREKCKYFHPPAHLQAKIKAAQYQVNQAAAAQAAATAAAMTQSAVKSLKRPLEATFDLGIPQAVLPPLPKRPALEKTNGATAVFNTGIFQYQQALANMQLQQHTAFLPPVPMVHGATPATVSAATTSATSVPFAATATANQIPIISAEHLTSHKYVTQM
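TR-FRET between His-tagged MBNL1 and biotin-(CUG)12 RNA, detected with Tb anti-His antibody (0.055 ng/ul) and streptavidin-XL665 (5 nM), 60 min at room temperature. Compounds titrated 92 nM to 58 uM; 665/545 nm ratio normalized to buffer and complex controls.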
TRPV1 ag = activates the human vanilloid receptor TRPV1; Q8NER1; TRPV1-expressing cells, Fluo-8 calcium influx, agonist mode; activation, % at 8.33 µM; 320,000 tested, 0.19% active; AID 540275; in the data active = activation above about 80%; inconclusive = between about 30% and that limit
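TRPV1-expressing cells were cultured overnight at 35.5C and loaded with Fluo-8 calcium dye for 40 to 90 min at room temperature. After a 10 s baseline, compound was added and calcium influx was read kinetically for 3 min (ex 480/em 520 nm).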
KCNH2 WT inh = KCNH2 (human, wildtype) channel inhibition; activity change, % at 1.84 µM; AID 720551; 340,000 tested, 0.37% active; Q12809; U2OS, BacMam KCNH2, thallium flux FluxOr; hits give low values;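 active = maximum activity change below -70%; inconclusive = maximum activity change between -70% and -50%; inactive = maximum activity change above -50%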
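U2OS cells were transduced with wild-type KCNH2 virus (2.03 x 10^8 / mL) for 4 h at room temperature, then cultured overnight at 37 C. Thallium flux was read with FluxOr dye. Rate constants were normalized to DMSO controls.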
TRPV1 PAM = enhances activation of the human vanilloid receptor TRPV1; TRPV1-expressing cells, Fluo-8 calcium influx, capsaicin EC20 potentiation; potentiation, % at 8.33 µM; 320,000 tested, 0.02% active; in the data active = potentiation above about 80%; inconclusive = between about 30% and that limit
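Fluo-8 calcium influx in TRPV1-expressing cells, kinetic read (ex 480/em 520 nm). Compound added and read 3 min for agonist activity, followed by capsaicin at EC20 final and 2 min further read for enhancement.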
Hits are given with their value; . = inactive; ? = inconclusive; / = no result given; [ ] = dose if it differs, or a comment. Only some compounds are listed: those with a hit (about 1.3% of all), similar ones and a draw of the others.

SMILES	KCNH2 3.1 block	MBNL1-CUG inh	TRPV1 ag	KCNH2 WT inh	TRPV1 PAM
Cc1nc2cc(C(F)(F)F)ccc2n1C1CCN(Cc2nnnn2Cc2ccc3c(c2)OCO3)CC1	-77	.	.	.	.
CN(C)S(=O)(=O)c1cc(NC(=O)COC(=O)Cc2ccccc2)ccc1Cl	.	.	.	.	.
CCCCOC1OCN(C2CCCCC2)CC1(C)C (stereo not drawn)	.	/	/	.	/
O=P(Nc1ccccc1)(Nc1ccccc1)Oc1cccc(Cl)c1	.	.	.	.	.
CCCC(C)C(=O)NC1CCSC1=O (stereo not drawn)	-83	.	.	.	.
N=Cc1c(O)n(-c2ccc(C34CC5CC(CC(C5)C3)C4)cc2)c(=O)[nH]c1=O	.	.[11.5 µM]	.	.	.
Cc1cc(OCC(=O)NCc2ccncc2)c2c3c(c(=O)oc2c1)CCCC3	.	.	.	.	.
c1ccc(CCn2nnnc2CN2CCC(n3nnc4ccccc43)CC2)cc1	.	.	.	.	.
Cc1nc2ccccc2n1C1CCN(Cc2nnnn2CCc2ccccc2)CC1	-82	.	.	.	.
CC1c2ccccc2-n2nncc2CN1C (stereo not drawn)	.	/	/	.	/
CC(C)CN(CC(C)C)C(=O)C1C2c3ccccc3C(c3ccccc32)C1C(=O)O (stereo not drawn)	.	.	.	.	.
CN(N=O)c1cc(O)ccc1O	/	?	.	/	.
O=C(NCC1=C(c2cccc3ccccc23)C[C@@H]2CC[C@H]1N2Cc1ccco1)c1ccc([N+](=O)[O-])cc1	-93	/	/	.	/
O=[N+]([O-])c1cccc(CN2CCN(Cc3ccc(Cl)cc3)CC2)c1	-84	.	.	.	.
CS(=O)(=O)c1ccc(C2=C(CNC(=O)c3ccc([N+](=O)[O-])cc3)[C@H]3CC[C@@H](C2)N3Cc2ccccc2)cc1	-101	/	/	-86	/
CSc1ccc(C(=O)C2CCCN(Cc3cc4ccccc4[nH]3)C2)cc1 (stereo not drawn)	-104	.	.	.	.
O=S1(=O)CC2(N3CCOCC3)CCCCCCC21 (stereo not drawn)	.	.	.	.	.
COc1ccccc1NC(=O)c1cc[n+](C)cc1	.	?	.	.	.
Clc1ccc(C(OCCN2CCCCC2)c2ccccc2)cc1 (stereo not drawn)	-102	/	.	.	.
Fc1ccc(Cn2nnnc2CN2CCC(n3nnc4cc(C(F)(F)F)ccc43)CC2)cc1	-98	.	.	.	.
C=CCN1C(=O)C2(C(C(=O)OCC)=C(N)Oc3ccccc32)c2c1c1ccccc1oc2=O (stereo not drawn)	-109	.	.	.	.
Cc1ccc(N2C(=O)NC(=O)/C(=C\c3cc(C)n(-c4cc(C(=O)O)cc(C(=O)O)c4)c3C)C2=O)cc1	.	.	.	-97	.
CCOC(=O)c1cccc(C2=C(CNC(=O)c3nccs3)[C@H]3CC[C@@H](C2)N3Cc2ccccc2)c1	-84	/	/	.	/
c1ccc(C(OCCN2CCN(c3ncccn3)CC2)c2ccccc2)cc1	.	/	/	.	/
CN1CCN(c2ccc([N+](=O)[O-])c(Sc3nncn3C)c2)CC1	-123	?	.	.	.
SMILES	KCNH2 3.1 block	MBNL1-CUG inh	TRPV1 ag	KCNH2 WT inh	TRPV1 PAM
CS(=O)(=O)c1ccc(C2=C(CNC(=O)c3ccc([N+](=O)[O-])cc3)[C@H]3CC[C@@H](C2)N3CCOc2ccccc2)cc1	-110	/	/	-92	/
CC(C)N1CCN(Cc2cccc([N+](=O)[O-])c2)CC1	.	.	.	.	.
CSc1ccc(C(=O)C2CCCN(Cc3cccnc3)C2)cc1 (stereo not drawn)	.	.	.	.	.
O=S1(=O)CC2(N3CCOCC3)CCCCC21 (stereo not drawn)	-94	.	.	.	.
Cc1nc2cc(C(F)(F)F)ccc2n1C1CCN(Cc2nnnn2Cc2cccs2)CC1	-75	.	.	.	.
O=C(N/N=C\c1ccc(COc2ccc([N+](=O)[O-])cc2)o1)c1cccc(Cl)c1	.	?	.	.	.
FC(F)(F)c1ccc2c(c1)ncn2C1CCN(Cc2nnnn2C2CCCCC2)CC1	?	.	.	.	.
Cc1cc(C)n(-c2ccc([N+](=O)[O-])cc2)n1	-107	?	.	.	.
CS(=O)(=O)c1ccc(C2=C(CNC(=O)c3cccnc3)[C@H]3CC[C@@H](C2)N3Cc2ccccc2)cc1	?	/	/	.	/

Source: PubChem (National Center for Advancing Translational Sciences (NCATS))
